# Experimental data taken from PubChem BioAssay (NCATS).
# Values joined by “and” are separate entries in the source; they are usually repeats but may differ in a detail not shown here. Equal values may be shown once. Results filed as inconclusive are left out. Active and inactive are the calls of the source. Calls follow the shape of the dose curve; as a rule, active = well fitted curve in the direction sought with a large enough effect; inconclusive = small, poorly fitted or top-dose-only effect, or another doubt; inactive = no such curve, though single readings can be large; an effect the other way counts as inactive or inconclusive.
# Tests used:
# [1] = Viability qHTS for spleen associated tyrosine kinase inhibitor (SYKi) naive MV4-11 cells (AID 1963823); also: nearly all actives have a fitted effect of over 40% in size
# Summary of the method: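 Luminescence from CellTiter-Glo, developed 10 min at room temperature, gave viability of MV4-11 cells never exposed to SYK inhibitor. Cells (500/well) had been incubated with compounds for 72 hr under standard culture conditions.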
# [2] = Viability qHTS for spleen associated tyrosine kinase inhibitor (SYKi) drug resistant MV4-11 cells (AID 1963824); also: nearly all actives have a fitted effect of over 35% in size
# Summary of the method: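 SYK inhibitor-resistant MV4-11 AML cells, 500 per well, added to predispensed compounds and incubated 72 hr at 37 C, 5% CO2. Viability measured by CellTiter-Glo luminescence after 10 min at room temperature.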
# [3] = Cellular viability qHTS for adrenocortical cancer (ACC) cell line NCI-H295R (AID 1963990); also: nearly all actives have a fitted effect of over 60% in size
# Summary of the method: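 Compound titrations (up to 46 uM final) are applied to NCI-H295R cultures for 48 h at 37C. Viable cell number is estimated by CellTiter-Glo signal, normalised to DMSO and doxorubicin controls.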
# Potency is read from the fitted curve at half-maximal effect.
Structure (SMILES),Potency [1],Potency [2],Potency [3]
CCOc1cc2ncc(C#N)c(Nc3ccc(OCc4ccccn4)c(Cl)c3)c2cc1NC(=O)/C=C/CN(C)C,126 nM (active) and 525 nM (active),224 nM (active) and 525 nM (active),2 µM (active)
CCN(CC)CCNC(=O)c1c(C)[nH]c(/C=C2/C(=O)Nc3ccc(-c4csc(-c5ccccc5)n4)cc32)c1C,0.468 µM (active),1.32 µM (active),3.55 µM (active)
COC(=O)C1=C(C)NC(C)=C(C(=O)O[C@@H]2CCCN(Cc3ccccc3)C2)[C@@H]1c1cccc([N+](=O)[O-])c1,21.1 µM (active) and 13 µM (active),15 µM (active) and 13 µM (active),23.1 µM (active)
FC(F)c1nc2ccccc2n1-c1nc(N2CCOCC2)nc(N2CCOCC2)n1,0.186 µM (active),820 nM (active) and 525 nM (active),0.562 µM (active)
Cn1cc(C2=C(c3cn(C)c4cc([N+](=O)[O-])ccc34)C(=O)NC2=O)c2ccccc21,0.296 µM (active),0.372 µM (active),0.178 µM (active)
CCC[C@H](NC(=O)/C(C#N)=C/c1cccc(Br)n1)c1ccccc1,2.09 µM (active),2.35 µM (active),12.6 µM (active)
COc1ccccc1C(=O)Nc1cc2c(cc1N1CCNC[C@H]1C)n(C)c(=O)n2C,5.9 µM (active),11.8 µM (active),inactive
COc1c(C)c2c(c(O)c1C/C=C(\C)CCC(=O)OCCN1CCOCC1)C(=O)OC2,1.5 µM (active) and 332 nM (active),1.19 µM (active) and 833 nM (active),1.26 µM (active)
O=C(NOCCO)c1ccc2cncn2c1Nc1ccc(I)cc1F,2.06 µM (active),0.105 µM (active),inactive
Cc1c(F)cc(C(=O)NC2CC2)cc1-c1ccc(C(=O)NCC(C)(C)C)cn1,0.164 µM (active),0.461 µM (active),inactive
O=C(O)/C=C(\CC(=O)O)C(=O)O,inactive,inactive,inactive
OC1(c2ccc(Cl)c(C(F)(F)F)c2)CCN(CCCC(c2ccc(F)cc2)c2ccc(F)cc2)CC1,2.66 µM (active) and 3.66 µM (active),2.99 µM (active) and 3.26 µM (active),3.66 µM (active)
Oc1ccc(O)cc1,11.9 µM (active),13.3 µM (active),inactive
COc1ccc(NS(=O)(=O)c2ccc(N)cc2)nn1,inactive,inactive,inactive
COC(=O)[C@H]1[C@@H](O)[C@@]2(O)c3c(OC)cc(O[C@@H]4O[C@@H]([C@@H](O)CO)CO[C@H]4OC)cc3O[C@@]2(c2ccc(OC)cc2)[C@@H]1c1ccccc1,2.35 µM (active),1.66 µM (active),inactive
Cc1ccccc1C(=O)Nc1ccc(C(=O)N2CCCC(N(C)C)c3ccccc32)cc1 (stereo unspecified),5.96 µM (active) and 2.91 µM (active),4.73 µM (active) and 4.61 µM (active),1.64 µM (active)
C=CCNC1=C2C[C@@H](C)C[C@H](OC)[C@H](O)[C@@H](C)/C=C(\C)[C@H](OC(N)=O)[C@@H](OC)/C=C\C=C(/C)C(=O)NC(=CC1=O)C2=O,0.59 µM (active),1.66 µM (active),10 µM (active)
Cc1cc(=O)[nH]c(=S)[nH]1,inactive,inactive,inactive
CNC(=O)c1cccc(-c2ccc3c(N4CCOC[C@@H]4C)nc(N4CCOC[C@@H]4C)nc3n2)c1,164 nM (active) and 411 nM (active) and 132 nM (active),291 nM (active) and 580 nM (active) and 417 nM (active),0.794 µM (active)
C=C1C(=O)O[C@@H]2[C@H]3O[C@]3(C)CC/C=C(\C)CC[C@@H]12,2.35 µM (active),1.86 µM (active),10 µM (active)
c1ccc(-c2cc(CCC3CCNCC3)c3ccccc3n2)cc1,7.42 µM (active),6.61 µM (active),15.8 µM (active)
Oc1cc(O)cc(/C=C/c2ccc(O)c(O)c2)c1,5.9 µM (active) and 5.17 µM (active),5.9 µM (active) and 2.59 µM (active),inactive
C=CC(=O)Nc1cccc(C)c1Nc1ncc2cc(-c3c(Cl)c(OC)cc(OC)c3Cl)ccc2n1,1.03 µM (active),1.46 µM (active),3.55 µM (active)
Cc1nnc(C[C@@H]2C=C(c3ccc(Cl)cc3)c3ccccc3-n3c(C)nnc32)o1,0.235 µM (active),0.296 µM (active),6.31 µM (active)
OCCN1CCN(CC/C=C2/c3ccccc3Sc3ccc(C(F)(F)F)cc32)CC1,21.1 µM (active),21.1 µM (active),16.4 µM (active)
CC(C)=CCC[C@](C)(O[C@@H]1O[C@H](CO[C@@H]2O[C@H](CO)[C@@H](O)[C@H](O)[C@H]2O)[C@@H](O)[C@H](O)[C@H]1O)[C@H]1CC[C@]2(C)[C@@H]1[C@H](O)C[C@@H]1[C@@]3(C)CC[C@H](O[C@@H]4O[C@H](CO)[C@@H](O)[C@H](O)[C@H]4O[C@@H]4O[C@H](CO)[C@@H](O)[C@H](O)[C@H]4O)C(C)(C)[C@@H]3CC[C@]12C,inactive,inactive,inactive
NC(=O)c1cnc2[nH]ccc2c1NC1C2CC3C[C@H]1CC(O)(C3)C2 (stereo partly specified),0.105 µM (active),0.468 µM (active),inactive
